Screens from PubChem BioAssay.
DAX1 inh-1 = DAX1 (NR0B1) inhibitors on StAR promoter, primary screen, cell-based, luminescence, SF-1 (NR5A1), full-length DAX-1 | HEK293T StAR-luciferase reporter, SF-1/DAX-1 repression relief | inhibition, % at 6.8 µM | actives 1.1% (n = 370,000) | AID 652010, 2013;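 active = inhibition above the mean over all tested compounds plus 3 SD, cut at about 3.6% in these data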;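 note: 0% = DAX-1 cells with DMSO and 100% = cells lacking DAX-1 with DMSO; higher inhibition means more luminescence from relief of DAX-1 repression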
hgDAF-12 ag = H. glycines DAF-12 receptor agonists, primary screen, cell-based, luminescence, HEK293, GAL4 fusion, UAS-luciferase | Nuclear hormone receptor DAF-12 (Heterodera glycines), GAL4 fusion | HEK293 GAL4-hgDAF12 UAS-luciferase reporter, agonist luminescence; normalized to butyrate control | activation, % at 6.8 µM | actives 1.8% (n = 370,000);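 active = activation above a cutoff set at the mean of all screened compounds plus 3 SD, cut at about 10% in these data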;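 note: 0% = DMSO wells and 100% = sodium butyrate wells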
ssDAF12 agonist = S. stercoralis DAF-12 nuclear receptor activators, primary screen, cell-based, luminescence, HEK293, GRIP1 co-expression, lit1-tk-luc; actives 1% (n = 370,000); HEK293 ssDAF-12/GRIP1 lit1-tk-luc reporter; % of 3 µM dafachronic acid response; activation, % at 6.8 µM; Nuclear hormone receptor DAF-12 (Strongyloides stercoralis);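 active = activation above the mean over all tested compounds plus 3 SD, cut at about 0.9% in these data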;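 note: 0% = DMSO-only wells and 100% = 3 µM delta7-dafachronic acid wells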
hcDAF-12 act = H. contortus DAF-12 nuclear receptor activators, primary screen, cell-based, luminescence, HEK293, lit1-tk-luc reporter; HEK293 hcDAF-12 lit1-tk-luc reporter; 0% DMSO, 100% Δ7-dafachronic acid; activation, % at 6.8 µM; actives 1.4% (n = 370,000);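 active = activation above the mean of all tested compounds plus 3 SD, cut at about 5.5% in these data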;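 note: 100% = response to 3 µM Δ7-dafachronic acid high control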
Rev-erbA mod = modulators of Rev-erb alpha DNA binding, primary screen, biochemical, FITC-DNA, fluorescence polarization, uHTS | Rev-erbα–FITC-DNA binding, 90 min | activity, % at 10 µM | actives 0.79% (n = 370,000) | AID 1259318, 2017;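 active = activity above about 14%, limit read from the data; passing the limit was not always enough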;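 note: 0% = DMSO wells with 35 nM protein and 100% = DMSO wells with 750 nM protein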
Target sequence (P20393 whole entry, looked up): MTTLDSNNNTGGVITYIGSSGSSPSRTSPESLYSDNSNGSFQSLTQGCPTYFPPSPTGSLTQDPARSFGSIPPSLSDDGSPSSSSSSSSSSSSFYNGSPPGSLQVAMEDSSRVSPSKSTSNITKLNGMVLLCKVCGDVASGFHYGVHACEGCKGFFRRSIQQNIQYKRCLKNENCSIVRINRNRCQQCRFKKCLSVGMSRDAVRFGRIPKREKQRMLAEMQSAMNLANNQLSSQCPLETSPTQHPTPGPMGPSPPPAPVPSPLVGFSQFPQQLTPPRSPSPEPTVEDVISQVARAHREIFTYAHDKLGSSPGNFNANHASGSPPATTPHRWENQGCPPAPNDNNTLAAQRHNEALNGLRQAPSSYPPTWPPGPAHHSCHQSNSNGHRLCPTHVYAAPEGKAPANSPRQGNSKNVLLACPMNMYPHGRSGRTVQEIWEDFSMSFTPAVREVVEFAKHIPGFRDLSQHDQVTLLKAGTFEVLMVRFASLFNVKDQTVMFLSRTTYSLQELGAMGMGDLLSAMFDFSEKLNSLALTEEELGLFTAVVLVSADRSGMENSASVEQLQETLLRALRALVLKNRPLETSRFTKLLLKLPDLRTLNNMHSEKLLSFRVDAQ
DAX1 inh-2 = DAX1 (NR0B1) inhibitors, primary screen, cell-based, HEK293, Gal4-DAX1, luciferase luminescence; Nuclear receptor subfamily 0 group B member 1 (Homo sapiens), P51843; HEK293 Gal4-DAX1 luciferase reporter; actives 0.99% (n = 340,000); inhibition, % at 6.75 µM;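 active = inhibition above the mean over all tested compounds plus 3 SD, cut at about 4.2% in these data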;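 note: 0% = DAX1-transfected cells with DMSO and 100% = empty-vector control cells with DMSO; inhibition shows as a rise in luminescence from relieved DAX1 repression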
Starred values were filed as active, the others as inactive; / = no result shown. Shown are actives, neighbours in structure and some others; about 4.8% of the full set was active somewhere.

SMILES	DAX1 inh-1	hgDAF-12 ag	ssDAF12 agonist	hcDAF-12 act	Rev-erbA mod	DAX1 inh-2
COc1cccc(/C=C2\CCc3ccccc3C2=O)c1	1.6	13.6*	0.1	4.0	-6.7	0.4
N#Cc1cc2cc3c(cc2nc1N1CCCCC1)OCCO3	-0.6	-5.3	-0.2	6.2*	-0.2	1.8
Cc1nc(NC(=O)c2cccc(Cl)c2)sc1C(=O)N1CCCCC1	1.6	11.3*	-1.1	-0.1	5.6	-0.2
Clc1ccccc1CSc1nc2ccncc2[nH]1	2.9	12.0*	-0.2	3.5	2.4	-0.6
CC(=O)Nc1nnc(COc2ccccc2)s1	-0.2	2.8	-0.5	-1.5	-3.3	1.4
CCCc1ccc(S(=O)(=O)N2CCN(C(=O)CN3C(=O)NC(C)(C4CC4)C3=O)CC2)cc1 (stereo unspecified)	0.7	-2.4	-1.5	1.2	1.5	4.3*
Cc1ccc(-n2c(SCC(=O)Nc3ccccc3-c3ccccc3)nnc2-c2cccnc2)cc1	0.8	5.2	-1.1	-2.9	-1.1	/
Cc1ccn2cc(-c3ccc(NS(=O)(=O)c4ccccc4)cc3)nc2c1	0.1	7.0	-1.3	-2.8	1.9	0.2
CC(C)(C)SCCNC(=O)c1ccccc1	1.9	7.1	0.1	1.5	-2.5	2.6
COC(=O)[C@]1(Cc2ccccc2)NC=C(C(=O)c2ccccc2)[C@@H]1c1cccs1	1.1	0.5	-0.7	2.9	-7.4	/
Fc1ccc(Cn2ccc3ccc(-c4ccc5ccn(Cc6ccc(F)cc6F)c5c4)cc32)c(F)c1	-0.3	2.0	-1.0	1.2	4.4	/
COc1cc(COCC(O)CN2C(C)CCCC2C)cc(OC)c1OC (stereo unspecified)	0.0	1.2	-1.7	2.4	-0.5	4.6*
CCN1CCN(C(=O)CN2C(=O)c3ccccc3S2(=O)=O)CC1	3.8*	3.3	-0.6	1.1	1.3	3.1
CC1(C)C2CCC(CN)C1C2 (stereo unspecified)	0.1	3.7	-1.1	-1.8	-0.1	5.3*
CCOC(=O)c1c(NC(=O)CN2C(=O)NC3(CCC(CC)CC3)C2=O)sc(C)c1-c1ccc(C)cc1 (stereo unspecified)	-0.4	0.5	-0.9	-0.5	10.0	-0.7
S=c1[nH]nc(-c2cc(-c3ccccc3)n[nH]2)n1/N=C/c1ccccc1	1.1	4.1	-1.3	-0.8	-0.4	7.3*
Cc1ccc(/C=C/C(=O)c2ccc(C)cc2)cc1	0.1	3.0	-0.8	-1.4	6.4	-1.0
CS(=O)(=O)N1N=C(c2cccs2)CC1c1ccccc1 (stereo unspecified)	0.0	1.8	-1.7	0.2	4.0	-1.9
CC(=O)[C@H]1CCC2C3CC=C4C[C@@H](OC(=O)CCC(=O)O)CC[C@]4(C)C3CC[C@@]21C (stereo partly specified)	/	/	/	/	-3.2	/
Cc1ccc(C)c(NC(=S)N(C)CCO)c1	-0.4	-1.6	-1.3	-1.0	1.1	4.8*
COc1cccc(C(=O)N[C@H](C(=O)N2CCC[C@H]2C(=O)NC2CCCC2)c2ccccc2)c1	-1.2	-2.4	-0.6	2.9	14.1	/
COC(=O)c1sc2ncccc2c1OCc1cccc(Cl)c1	-1.6	3.4	-1.4	-2.1	0.7	4.2*
C=CCN(CC#Cc1ccccc1)Cc1ccc2c(c1)OCO2	-0.9	-1.0	-1.1	-1.0	1.1	/
Cc1cc(C(=O)Nc2sccc2C#N)c2ccccc2n1	-0.1	-1.2	0.7	5.9*	-1.5	-0.5
C=CCNC(=O)Nc1ccc2c(c1)[C@]1(CC(=O)N(CC(C)C)C1c1ccccc1)C(=O)N2C (stereo partly specified)	-0.3	-0.5	-1.4	-2.3	1.1	/
SMILES	DAX1 inh-1	hgDAF-12 ag	ssDAF12 agonist	hcDAF-12 act	Rev-erbA mod	DAX1 inh-2
O=C(NC(Cc1c[nH]c2ccccc12)C(=O)OCC(=O)c1cccc2ccccc12)c1cccs1 (stereo unspecified)	-0.1	3.1	-1.1	6.1*	2.2	0.5
CN(Cc1ccco1)C(=O)CN1C(=O)C2(OCCCO2)c2ccccc21	1.6	1.0	-0.8	-0.8	-7.9	/
CCOC(=O)/C=C(\C)Sc1cc(O)c2ccccc2c1O	-1.2	-4.3	0.8	5.8*	0.6	-2.7
CCOc1ccc(NC(=O)COC(=O)c2ccc(S(=O)(=O)N3CCOCC3)cc2)cc1	-2.0	-0.7	-1.8	-1.3	0.0	-0.8
COC(=O)c1cc2c(c3c4cc(C)ccc4n(S(=O)(=O)c4ccc(C)cc4)c13)C(=O)N(Cc1ccc(C(F)(F)F)cc1)C2	-0.5	1.8	-0.8	1.5	11.3	/
CC(=O)OCCN1c2ccccc2Sc2cnccc21	0.1	10.7*	-1.1	-2.4	3.8	-0.4
CCOc1ccccc1NC(=O)Cn1cnc2c(nnn2-c2cccc(OC)c2)c1=O	-0.6	-1.8	-1.3	-1.3	12.1	-0.1
CCOC(=O)c1[nH]c2ccccc2c1NC(=S)Nc1cccc(C)c1C	0.8	0.0	0.5	6.2*	-4.2	1.6
COCCCn1c(=O)/c(=C\c2cccc(OC)c2OC)s/c1=C(/C#N)C(=O)Nc1ccc(C(=O)O)cc1	-0.3	-2.3	-1.4	0.6	-3.5	4.3*
O=S1(=O)c2ccc(Br)cc2OC[C@H](c2ccccc2)N1Cc1ccccc1	-0.4	0.8	0.3	-1.2	2.4	/
CCCC(C(=O)O)N1C(=O)/C(=C2\C(=O)N(C)c3ccccc32)SC1=S (stereo unspecified)	0.0	-0.3	0.1	2.5	0.7	-0.5
Cc1onc(-c2ccccc2)c1C(=O)NNC(=O)c1ccccc1	-0.5	-0.4	1.1*	3.1	1.5	0.2
O=C(N/N=C/c1c[nH]c2ccccc12)c1cccc(O)c1	1.1	9.6	0.1	4.0	4.7	2.1
C=CCN1C(=O)S/C(=C\c2ccc(N3CCOCC3)cc2C)C1=O	1.0	5.7	-0.7	0.5	13.2	4.2*
O=C(CCc1ccccc1)N[C@H]1[C@@H](OC(=O)c2cnccn2)CCC[C@]12C(=O)N(Cc1ccccc1)c1ccccc12	-0.1	-1.2	-0.8	-0.9	-3.8	/
Cc1ccc(C(=O)O)cc1NC(=O)C1CCCN1S(=O)(=O)c1cccc2nsnc12 (stereo unspecified)	-0.1	0.0	1.6*	-0.2	-7.2	0.3
COc1ccc(OC)c(S(=O)(=O)NCC2CCN(C(=O)C(=O)c3cc4ccccc4o3)CC2)c1	-0.6	-2.3	-1.0	-2.2	1.3	/
O=C(/C=C(\Nc1cc(Cl)c(Cl)c(Cl)c1)c1ccccc1)c1ccccc1	1.0	6.5	1.5*	5.4	-2.3	/
